This note sets out measurements from PubChem BioAssay AID887 (National Center for Advancing Translational Sciences (NCATS), 2007).

Structures are written as SMILES. Several values for one entry are separate records, joined by “and”; a condition that tells them apart may be missing. Equal values may be shown once. About 1,100 (1.5%) of roughly 74,000 compounds were called active. Not shown: some 5% with an inconclusive outcome. Calls follow the shape of the dose curve; as a rule, active = well fitted inhibition curve with a large enough effect; inconclusive = small, poorly fitted or top-dose-only effect; inactive = no such curve, though single readings can be large or run the other way. Shown is part of a subset that was picked to be rich in actives. Entries that show only a call come without a potency.
Potency is read from the fitted curve at half-maximal effect.

Polyunsaturated fatty acid lipoxygenase ALOX15 (Homo sapiens), sequence (P16050 whole entry, looked up): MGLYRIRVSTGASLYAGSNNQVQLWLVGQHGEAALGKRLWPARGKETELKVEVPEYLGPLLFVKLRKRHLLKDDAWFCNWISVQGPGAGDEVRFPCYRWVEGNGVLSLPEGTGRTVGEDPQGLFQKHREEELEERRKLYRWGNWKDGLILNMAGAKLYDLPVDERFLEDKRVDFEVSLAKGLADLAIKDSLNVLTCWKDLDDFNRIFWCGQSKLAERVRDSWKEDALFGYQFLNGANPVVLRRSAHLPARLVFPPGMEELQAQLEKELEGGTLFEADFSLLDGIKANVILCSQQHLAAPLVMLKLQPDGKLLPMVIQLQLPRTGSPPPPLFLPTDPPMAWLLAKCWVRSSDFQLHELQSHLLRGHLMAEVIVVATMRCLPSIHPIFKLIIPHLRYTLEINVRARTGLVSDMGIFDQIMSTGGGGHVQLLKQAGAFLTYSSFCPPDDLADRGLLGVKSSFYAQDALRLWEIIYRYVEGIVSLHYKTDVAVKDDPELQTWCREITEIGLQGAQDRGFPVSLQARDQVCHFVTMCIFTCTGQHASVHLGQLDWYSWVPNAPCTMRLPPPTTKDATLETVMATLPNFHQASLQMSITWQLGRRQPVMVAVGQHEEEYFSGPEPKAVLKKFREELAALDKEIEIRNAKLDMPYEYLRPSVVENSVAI

The test has as its target Polyunsaturated fatty acid lipoxygenase ALOX15 (Homo sapiens) (UniProt P16050). The experiment in a line: qHTS Assay for Inhibitors of 15-hLO (15-human lipoxygenase). Also: nearly all actives have a fitted effect of over 55% in size. Particulars: purified 15hLO-1, xylenol orange hydroperoxide absorbance; series mostly up to 57.1 µM. The gist of the method:
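Purified human 15hLO-1 (40 nM final) in 25 mM Hepes pH 7.5, 0.01% Triton X-100 was preincubated with compound 15 min at room temperature, then reacted 6 min with 50 uM arachidonic acid; hydroperoxide detected by Fe-XO, 573/405 nm absorbance ratio.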
For `COc1c(C(C)C)oc2cc3oc(=O)ccc3cc12`, the activity change, negative = inhibition entry is “inactive”.

In the case of `CC(C)=CC1C(C(=O)O)C1(C)C` (configuration not stated), the activity change, negative = inhibition entry is “inactive”.

For `CC(=O)OC1CCC2(O)CC1(C)CCC1C2CC1(C)C` (configuration not stated), the activity change, negative = inhibition result was “inactive”.

In the case of `C#CCC(C(=O)OC)(C(=O)OC)C(C[N+](=O)[O-])c1ccccc1` (configuration not stated), the activity change, negative = inhibition was -3.59% [at 11.4 µM] (inactive).

Consider `Cc1c(NC(=O)C(C)OC(=O)c2cc3c4ccccc4n(C)c3s2)c(=O)n(-c2ccccc2)n1C` (configuration not stated), for which the Potency was 31.6 µM (active).

For `Nc1nc2nc(Cl)[nH]c2c(=O)[nH]1`, the activity change, negative = inhibition entry was “inactive”.

On to `Nc1nnc(SCCN2C(=O)c3ccccc3S2(=O)=O)s1`, for which the activity change, negative = inhibition entry was “inactive”.

As to `CC(C)(C)c1ccc(OC2C=CC(C#Cc3ccccc3)OC2CO)cc1` (configuration not stated), the activity change, negative = inhibition was -12.4% [at 11.4 µM] (inactive).

Take `C=CCSc1nc2c(c(=O)[nH]1)C(C(C)C)C(C#N)=C(N)O2` (configuration not stated): the activity change, negative = inhibition result is “inactive”.

Regarding `C=CCOC(=O)C(C(C)=O)C(NC(=O)OC)c1ccccc1` (configuration not stated), the activity change, negative = inhibition is 13.9% [at 11.4 µM] (inactive).

With `CC(=O)N1CCN(c2ccc(NCc3ccc(C(C)C)cc3)cc2)CC1`, the Potency was 12.6 µM (active).

In the case of `COc1ccc(/C=C/C(=O)c2ccc(OC)cc2O)cc1`, the activity change, negative = inhibition was -1.36% [at 11.4 µM] (inactive).

`Cc1nc2ccccc2c(=O)n1CCCn1ccnc1`: the activity change, negative = inhibition result was “inactive”.

For the compound `CC1CCCCN1CCCNC(=O)c1ccc(-n2c(=O)c(=O)[nH]c3ccccc32)cc1` (configuration not stated), the activity change, negative = inhibition result was “inactive”.

In the case of `CCOc1ccc2nc(N3CCCN(C(=O)Nc4ccccc4C)CC3)c(C#N)cc2c1`, the activity change, negative = inhibition entry is “inactive”.

For `CS(=O)(=O)N1CCC2(CC1)CN(Cc1ccccc1)C2`, the activity change, negative = inhibition entry was “inactive”.

In the case of `COC(=O)[C@@H]1CC[C@H](C)[C@@H](c2ccc(C)cc2)N1C(=O)c1ccc(/C=N\OC[C@@H](O)COCc2ccco2)cc1`, the activity change, negative = inhibition was -2.65% [at 11.4 µM] (inactive).

For `Cc1ccc2oc(=O)ccc2c1`, the activity change, negative = inhibition entry is “inactive”.

`Oc1ccc2c(c1)OCC1c3cc4c(cc3OC21)OCO4` (configuration not stated): the activity change, negative = inhibition entry is “inactive”.

As for `CCCCc1nc2ccccc2c(NC(=O)CN2CCN(C)CC2)c1CCC`, the Potency is 15.8 µM (active).

On to `C=C(C)C1CC=C(CO)CC1` (configuration not stated), for which the Potency is 12.6 µM (active).

Take `CC(C)=CCC/C(C)=C/CC/C(C)=C/CC/C(C)=C/CO`: the activity change, negative = inhibition result is “inactive”.

With `O=C1OCCC=C1[C@@H](O)CCc1ccccc1`, the activity change, negative = inhibition was 9.13% [at 11.4 µM] (inactive).

For `C[C@@H]1O[C@@H](OC[C@H]2O[C@@H](Oc3c(-c4cccc(O)c4O)oc4cc(O)cc(O)c4c3=O)[C@H](O)[C@@H](O)[C@@H]2O)[C@H](O)[C@H](O)[C@H]1O`, the activity change, negative = inhibition result is “inactive”.

With `CCC(C(=O)NC1CCCC1)N(C(=O)c1snc(C(N)=O)c1N)c1ccc2c(c1)OCCO2` (configuration not stated), the Potency is 25.1 µM (active).

As for `CCCCc1nc2ccccc2c(=O)n1NC(=O)c1c(O)c2cccc3c2n(c1=O)CC3`, the activity change, negative = inhibition entry is “inactive”.

Regarding `C=C(C)C1CC=C(C)C(O)C1` (configuration not stated), the activity change, negative = inhibition result was “inactive”.

As to `O=C(Nc1cc(N2CCOCC2)ncn1)NC1(C(F)(F)F)Oc2ccc(Cl)cc2O1` (configuration not stated), the Potency was 5.01 µM (active).

For the compound `CCCc1nc2c(C)cc(-c3nc4ccccc4n3C)cc2n1Cc1ccc(-c2ccccc2C(=O)O)cc1`, the activity change, negative = inhibition entry is “inactive”.

Turning to `COc1ccc(C2CC(=O)c3c(O)cc(OC4OC(COC5OC(C)C(O)C(O)C5O)C(O)C(O)C4O)cc3O2)cc1O` (configuration not stated), the activity change, negative = inhibition result was “inactive”.

As for `CC(=O)OCC(=O)C1CCC2C3CCC4=CC(=O)CC[C@@]4(C)C3CC[C@]12C` (some centres not stated), the activity change, negative = inhibition result was “inactive”.

Regarding `CO[C@@H]1COC(=O)[C@H](Cc2ccccc2)NC(=O)C/C=C\[C@@H](C)[C@H](OC)COC(=O)[C@@H](C)NC(=O)C/C=C\[C@H]1C`, the activity change, negative = inhibition was 2.31% [at 11.4 µM] (inactive) and 5.99% [at 11.4 µM] (inactive).

Consider `CCOC(=O)N1CCN(CC(=O)Nc2cc(C)nn2-c2nc3ccccc3s2)CC1`, for which the activity change, negative = inhibition result is “inactive”.

Regarding `Cc1c(O)cc(O)c2c(=O)c(-c3ccc(O)cc3)coc12`, the activity change, negative = inhibition result was “inactive”.

Take `CN(C)CCCCNC(=O)c1ccc(Cc2nc3ccccc3[nH]2)cc1`: the activity change, negative = inhibition result was “inactive”.

In the case of `CCOC(=O)NCc1ccc2c(c1)OCO2`, the activity change, negative = inhibition result was “inactive”.

On to `CC1=C(/C=C/C(C)=C/C=C/C(C)=C/C=C/C=C(C)/C=C/C=C(C)/C=C/C2=C(C)CCCC2(C)C)C(C)(C)CCC1`, for which the activity change, negative = inhibition entry was “inactive”.

Consider `CC1(C)OC2CO[C@]3(COS(N)(=O)=O)OC(C)(C)OC3C2O1` (some centres not stated), for which the activity change, negative = inhibition result is “inactive”.

As to `Cc1c(NC(=O)c2cccnc2)c(=O)n(-c2ccccc2)n1C`, the activity change, negative = inhibition result was “inactive”.

Regarding `COc1ccc(/C=C/NC(=O)c2ccc(OC)cc2)cc1`, the activity change, negative = inhibition is -5.84% [at 11.4 µM] (inactive).

With `Cc1cccc(C(=O)O)c1[N+](=O)[O-]`, the activity change, negative = inhibition result is “inactive”.

On to `O=C(CSc1nnc(-c2ccco2)n1-c1ccccc1)NCCc1ccccc1`, for which the Potency was 6.31 µM (active).

Regarding `CN1CCc2nc(-c3ccccc3)c(-c3ccccc3)cc2C1`, the activity change, negative = inhibition was 3.18% [at 11.4 µM] (inactive).

For `c1ccc(Oc2ccccc2)cc1`, the activity change, negative = inhibition result was “inactive”.

Turning to `CCCCC(=O)Nc1ccc2c(c1)OCCO2`, the activity change, negative = inhibition entry was “inactive”.

For the compound `COC(=O)C(C(=O)OC)[C@@H]1CCCC(=O)C1`, the activity change, negative = inhibition was 14.4% [at 11.4 µM] (inactive).

Take `CC(C)[C@H]1CC[C@@H](C)C[C@H]1O`: the activity change, negative = inhibition entry was “inactive”.
